The structures appear in SMILES notation. The whole screen tested about 290,000 compounds, of which about 1,100 (0.38%) were called active. What follows is part of a selection rich in actives, with near analogues and random picks from the rest. Unmarked numbers belong to inactive results. The call rests on the fitted dose curve; in most records, active means well fitted inhibition curve with a large enough effect; inconclusive means small, poorly fitted or top-dose-only effect, or another doubt; inactive means no such curve, though single readings can be large or run the other way.
On the % scale 0 is the no-effect control and ±100 the full control effect; potency means the concentration at half of the fitted maximal effect.

Sequence of Pyruvate kinase (Leishmania mexicana) (Q27686 whole entry, looked up): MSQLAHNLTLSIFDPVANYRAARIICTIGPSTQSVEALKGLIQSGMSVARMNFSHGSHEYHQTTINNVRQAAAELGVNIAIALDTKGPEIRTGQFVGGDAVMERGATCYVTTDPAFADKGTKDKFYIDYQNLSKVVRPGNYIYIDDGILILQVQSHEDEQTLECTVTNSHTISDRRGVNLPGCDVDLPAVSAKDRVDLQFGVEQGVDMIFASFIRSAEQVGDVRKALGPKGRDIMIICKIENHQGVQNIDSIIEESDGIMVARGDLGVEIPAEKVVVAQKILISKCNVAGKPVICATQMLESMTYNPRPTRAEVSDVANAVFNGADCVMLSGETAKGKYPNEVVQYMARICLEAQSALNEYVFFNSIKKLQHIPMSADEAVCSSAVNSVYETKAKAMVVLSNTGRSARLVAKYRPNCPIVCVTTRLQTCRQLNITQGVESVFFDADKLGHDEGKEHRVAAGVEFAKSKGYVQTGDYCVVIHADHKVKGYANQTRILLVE

This assay addresses Pyruvate kinase (Leishmania mexicana) (UniProt Q27686). The assay is described as follows: qHTS Assay for Inhibitors of Leishmania Mexicana Pyruvate Kinase (LmPK). The conditions noted are these: purified LmPK, Kinase-Glo ATP luminescence, 1 h; series mostly up to 57.5 µM; activity change, negative = inhibition: at the top concentration. An excerpt:
NIH Chemical Genomics Center [NCGC] Malcolm Walkinshaw, Hugh Morgan, Linda Gilmore University of Edinburgh, UK MLPCN Grant: 1 R03 MH085697-01 NCGC Assay Overview: Pyruvate kinase (L. Mexicana) (LmPK) enzyme was supplied as a highly purified (>95% pure) sulphate-free preparation from University of Edinburgh, UK and assayed for its ability to generate ATP from ADP using phosphoenolpyruvate (PEP) as a substrate. ATP generation was detected in a coupled reaction by luciferase-mediated luminescence, an ATP-dependent process. […] The enzyme was assayed at an intermediate level of activity to screen for both inhibitors and activators.
NCGC Assay Protocol Summary: Three uL of enzyme mix (kept on ice) in assay buffer (50 mM Imidazole pH7.2, 50 mM KCl, 7 mM MgCl2, 0.01% Tween 20, 0.05% BSA) containing PEP (0.5 mM final concentration) and LmPK (0.1 nM final concentration) was dispensed into white solid bottom 1,536 well microtiter plates. 23 nL of compound were delivered by a pin tool and 1 uL of ADP mix in assay buffer (r.t; 0.1 mM final ADP concentration) was added. Plates were incubated at room temperature for 1 hour. Two uL of detection mix (Kinase-Glo, Promega; at 4 degree Celsius protected from light) was added and luminescence read by a ViewLux (Perkin Elmer) at 1 second exposure/plate. Data were normalized to the uninhibited and AC100 inhibition (no enzyme). To monitor activation, the first column contained a five-fold concentration of LmPK (0.5 nM).
(Quantitative high-throughput screening tests each substance at several concentrations.)
Turning to `COc1cc(SC)ccc1C(=O)NCCOc1ccccc1Cl`, the “activity change, negative = inhibition” value is 0.758%.
Turning to `O=C1CSC(=S)N1/N=C/c1ccc(O)c([N+](=O)[O-])c1`, the Potency is 25.1 µM (active).
Regarding `Cn1cc([N+](=O)[O-])c(C(=O)Nc2ccc3c(c2)OCCO3)n1`, the Potency was 14.1 µM (active).
For the molecule `COc1cc2c(C(=O)N(C)c3cc(Cl)ccc3OC)cn(C)c(=O)c2cc1OC`, the “activity change, negative = inhibition” value is 1.4%.
Still for that read-out and setting: the result for `N#C/C(=C\C1=C(N2CCOCC2)C(=C\c2ccccc2)/CC1)C(=O)Nc1ccccc1F` reads -21.5%.
For the molecule `Cc1nonc1C(=O)N/N=C/c1ccc(O)cc1`, the Potency is 8.91 µM (active).
With `COc1ccccc1C(=O)NC(=S)Nc1ccccc1N1CCCCC1`, the “activity change, negative = inhibition” value is -1.2%.
Regarding `CC1CCC(NC(=O)CN(C)S(=O)(=O)c2ccc3c(c2)c(=O)n(C)c(=O)n3C)CC1` (stereo unspecified), the “activity change, negative = inhibition” value was -2.21%.
For the molecule `COCCn1cnc2c1c(=O)n(Cc1ccc(Br)cc1)c(=O)n2Cc1ccccc1`, the “activity change, negative = inhibition” value was -0.873%.
Same read-out and setting: the result for `COc1ccc(-c2ccc(OC(=O)NC3CCS(=O)(=O)C3)cc2)cc1` (stereo unspecified) reads 1.14%; that for `Cc1nc2ccc(C(=O)N/N=C/c3ccc(O)cc3)cc2[nH]1`, 0.498%; that for `O=C(COc1ccc(S(=O)(=O)Nc2cccc(C(F)(F)F)c2)cc1)N1CCOCC1`, -2.94%.
Same read-out and setting: the result for `CC(=O)C1=C(O)C(=O)N(c2ccc(Br)cc2)C1c1ccc([N+](=O)[O-])cc1` (stereo unspecified) reads 4.85%; that for `CSc1cccc(NC(=S)N(C(C)C)C(C)c2ccccn2)c1` (stereo unspecified), 7.92%.
Still for that read-out and setting: the figure for `C=CCOc1ccc(C(=O)Nc2ccccc2C(=O)N2CCCC2)cc1` is 3.25%; for `CC(C(=O)Nc1ccc(O)c(C(=O)O)c1)N1C(=O)/C(=C/c2cccs2)SC1=S` (stereo unspecified) it is 20.1%; for `O=C(CCS(=O)(=O)c1ccccc1)NC1CCCC1` it is -7.62%.
For `COc1cccc(C(=O)NNC(=O)c2cccc(F)c2)c1`, the “activity change, negative = inhibition” value is 7.37%.
Take `COc1ccc(-n2ncc3c2CC(C)(C)CC3NC(=O)CCc2c(C)noc2C)cc1` (stereo unspecified): the “activity change, negative = inhibition” value is -2.13%.
The same measure, in the same setting: the result for `O=C(Nc1nnc(C2=COCCO2)o1)c1ccc([N+](=O)[O-])s1` reads -1.89%; that for `CC(=O)Nc1ccc(NC(=O)CN2C(=O)COc3ccc(S(=O)(=O)N4CCCCC4)cc32)cc1`, -9.76%.
As for `CC1CC(C)CN(CCOc2cccc3ccccc23)C1` (stereo unspecified), the “activity change, negative = inhibition” value was 0.618%.
For `O=C(CN1C(=O)c2ccccc2C1=O)NCc1ccc(C(=O)O)cc1`, the “activity change, negative = inhibition” value is -1.42%.
As for `COc1cccc(-c2nc3cc(C)ccc3o2)c1`, the Potency is 14.1 µM (active).
The same measure, in the same setting: the result for `O=C1Nc2ccc(Br)cc2/C1=N/N=C/C1=C(N2CCOCC2)C(=C\c2ccccc2)/CC1` reads 14.1 µM (active).
Take `COC(=O)c1ccc(C23CC4(C2)[C@H](CN(Cc2cccnc2)[C@@H]4c2ccccc2)C3c2ccc(Cl)nc2)cc1` (stereo partly specified): the “activity change, negative = inhibition” value was 4.28%.
For the molecule `CC(C)N(C(=O)c1ccc(-c2ccccc2F)cc1)C(C)C`, the “activity change, negative = inhibition” value is 6.45%.
For the molecule `O=C(O)c1ccc(-n2nc(-c3ccccc3)c3ccccc3c2=O)cc1`, the “activity change, negative = inhibition” value was 4.17%.
On the same count and under the same terms, the result for `CN(C)N1C(N)=C(C#N)C(c2ccc(Br)cc2)C2=C1CCCC2=O` (stereo unspecified) reads -1.06%; that for `O=C1CSC(c2ccccc2)N1c1nc(-c2ccc(Cl)cc2Cl)cs1` (stereo unspecified), 3.75%.
Turning to `COc1cccc(C(=O)c2cc3ccc(O)cc3oc2=O)c1`, the Potency was 14.1 µM (active).
`CC(=O)C1=C(C)NC(=O)NC1c1ccc2c(c1)OCO2` (stereo unspecified): the “activity change, negative = inhibition” value is -1.41%.
Turning to `CN(Cc1nc2ccccc2s1)C(=O)c1ccc(F)cc1`, the “activity change, negative = inhibition” value was -3.18%.
For the molecule `Cc1ccc(/C=N/NC(=O)c2cc3ccccc3cc2O)o1`, the “activity change, negative = inhibition” value is -2.32%.
Turning to `Cc1cccc(N2CCN(S(=O)(=O)c3ccc4[nH]c(=O)c(=O)[nH]c4c3)CC2C)c1` (stereo unspecified), the “activity change, negative = inhibition” value was 5.52%.
For the molecule `Nc1ncc(-c2cc3ccccc3oc2=O)s1`, the Potency is 11.2 µM (active).
On to `COc1ccc(C(=O)Nc2ccc(F)cc2F)cc1`, for which the Potency was 14.1 µM (active).
In the case of `O=C(CN(CC1CCCO1)C(=O)CNS(=O)(=O)c1ccc(Cl)cc1)NCc1ccccc1` (stereo unspecified), the “activity change, negative = inhibition” value is -1.92%.
In the case of `C=CCNc1nc(N)c([N+](=O)[O-])c(NC2CCCCC2)n1`, the “activity change, negative = inhibition” value is 1.29%.
Same read-out and setting: the figure for `COc1ccc(NC(=O)C(CC(C)C)NC(=O)C2CCC(C)CC2)cc1` (stereo unspecified) is -0.13%; for `O=C(/C=C/NCc1ccc(F)cc1)c1ccccc1` it is -3.74%.
`O=C(C1CCCN(S(=O)(=O)c2ccccc2)C1)N1CCN(c2ccc(F)cc2)CC1` (stereo unspecified): the “activity change, negative = inhibition” value is -5.11%.
The same measure, in the same setting: the figure for `CC(=O)NC1=NN(C(C)=O)C(C)(c2ccc(Cl)s2)S1` (stereo unspecified) is -1.14%; for `CCCn1c(C2CCCN2c2nc(-c3ccc(OC)cc3)cs2)nc2ccccc21` (stereo unspecified) it is -0.585%.
Consider `COc1cc(CO)ccc1OCC(=O)Nc1cccc2ccccc12`, for which the “activity change, negative = inhibition” value is -10.3%.
In the case of `COc1ccc(-c2n[nH]c(C)c2-c2ccc(OC)c(OC)c2)c(O)c1`, the “activity change, negative = inhibition” value was 2.24%.
For the molecule `CN1CCN(c2ccc(NC(=O)c3ccccc3)cc2)CC1`, the “activity change, negative = inhibition” value is -4.74%.
On the same count and under the same terms, the figure for `O=C(Cc1cccs1)Nc1nnc(C2CC2)s1` is 1.96%.
For `CCCCCC(=O)NC(=S)NNC(=O)c1ccc([N+](=O)[O-])cc1`, the Potency is 31.6 µM (active).
On to `Cc1cnc(NC(=O)c2ccccn2)s1`, for which the Potency was 15.8 µM (active).
Turning to `CC(C)CC(=O)NC(=S)NNC(=O)c1cccc([N+](=O)[O-])c1`, the “activity change, negative = inhibition” value is 4.18%.
`O=C(c1ccc(F)cc1)n1c(=S)nc2ccccn21`: the Potency was 5.01 µM (active).
Turning to `O=C(Nc1ncc([N+](=O)[O-])s1)C1COc2ccccc2O1` (stereo unspecified), the “activity change, negative = inhibition” value is -20.8%.
Still for that read-out and setting: the figure for `COCCc1nn2c(=O)cc(COC(=O)c3cc(OC)c(OC)c(OC)c3)nc2s1` is 4.84%; for `Cc1cc(C)c(OCC(=O)N(Cc2cccs2)C2CCS(=O)(=O)C2)c(C)c1` (stereo unspecified) it is 0.0184%.
Turning to `CCCn1c(C(C)Nc2nc(-c3ccc(C)cc3)cs2)nc2cc(Cl)c(N3CCCCC3)cc21` (stereo unspecified), the “activity change, negative = inhibition” value was -7.73%.
